In PubChem BioAssay AID589 (National Center for Advancing Translational Sciences (NCATS), 2007) one finds max dye-equivalent concentration data, which are given here for 54 compounds.

Screen size: about 59,000 compounds; about 6,200 (11%) were called active. Not shown: some 9% with an inconclusive outcome. Rule as the data show it: active = max dye-equivalent concentration above about 10 nM; inconclusive = mostly about 1.1 nM to 9.6 nM; inactive = weaker than that. Only a selection was taken, and actives are over-represented in it overall.

A short description of the assay: qHTS Assay for Spectroscopic Profiling in 4-MU Spectral Region. Particulars: compound autofluorescence, 340/450 nm, 4-MU equivalents; stronger effect = higher value. An outline of the steps:
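Compounds in 100 mM Tris, pH 8.0, incubated 15 min at room temperature, then fluorescence read at 340 nm excitation/450 nm emission. Signal converted to 4-MU dye-equivalent concentration using an on-plate six-point 4-MU standard curve.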
In general terms: qHTS replaces the single test concentration by a dilution series.
Regarding `Cc1cc(=O)oc(C)c1C(=O)NC1CC(C)(C)NC(C)(C)C1`, the max dye-equivalent concentration result is “inactive”. Take `COc1ccc(C2=CC(c3cccc(OC)c3)n3nnnc3N2)cc1` (centres undefined): the max dye-equivalent concentration is 13 nM (active).

For `Cc1cccc2cc(CN(Cc3ccc4c(c3)OCO4)Cc3nnnn3C3CCCC3)c(=O)[nH]c12`, the max dye-equivalent concentration result was “inactive”.

On to `Cc1ccccc1S(=O)(=O)Cc1ccc(C(=O)NCCN2CCCCC2C)o1` (centres undefined), for which the max dye-equivalent concentration result is “inactive”. In the case of `COc1cc2nc(N3CCN(C(=O)[C@@H]4CCCO4)CC3)nc(N)c2cc1OC` it was 890 nM (active); in that of `Cc1c(O)c(Br)c(C)c(O)c1Br` (tested in a mixture with another compound), “inactive”; in that of `CC1(C)CCCC2=C1CC1C(=O)N(c3ccccc3)C(=O)C1C2` (centres undefined), “inactive”. For the compound `CCOC(=O)CSc1nc2c(c(=O)n(Cc3ccccc3Cl)c(=O)n2C)n1C`, the max dye-equivalent concentration result is “inactive”. In the case of `O=c1c(-c2ccc(F)cc2)nc2cnc(N3CCNCC3)nc2n1Cc1cccs1`, the max dye-equivalent concentration was 15 nM (active). Take `CSCC[C@H](NC(=O)NCc1cccs1)C(=O)O`: the max dye-equivalent concentration entry is “inactive”. As to `Oc1ccc2nc(Cc3ccccc3)[nH]c2c1`, the max dye-equivalent concentration entry is “inactive”. The same measure for `CCC(=O)Nc1sc(C(=O)N2CCCCC2)c(C)c1C#N`: “inactive”; for `C=CCn1c(SCC(=O)Nc2nc3ccccc3s2)nnc1-c1ccccc1O`: “inactive”; for `CC(c1ccco1)N(C(=O)c1ccc(S(=O)(=O)N2CCCCC2)cc1)c1ccccn1` (centres undefined): “inactive”. With `COC(=O)c1c(NC(=O)CSc2nncs2)sc2c1CCCCC2`, the max dye-equivalent concentration result is “inactive”.

As to `CCn1c(SCC(=O)Nc2cc(C)c(Cl)cc2OC)nnc1-c1ccco1`, the max dye-equivalent concentration entry is “inactive”. Turning to `O=C(NCCc1ccc2c(c1)OCCO2)c1cc2ccccc2o1`, the max dye-equivalent concentration result was “inactive”.

As to `COc1ccc(Cn2c(=O)sc3ccccc32)cc1OC`, the max dye-equivalent concentration entry is “inactive”. Take `CC(=O)c1ccc(N2C(=NC(=O)C(C)C)SC3CS(=O)(=O)CC32)cc1` (centres undefined): the max dye-equivalent concentration entry was “inactive”. Regarding `CCOc1cc(C(=O)N2CCc3cc(OC)c(OC)cc3C2)ccc1OC(F)F`, the max dye-equivalent concentration entry is “inactive”.

For `O=C(O)CSCNC(=O)CC12CC3CC(CC(C3)C1)C2`, the max dye-equivalent concentration result is “inactive”.

As to `COc1ccc(CNC2CCCCC2)cc1`, the max dye-equivalent concentration entry is “inactive”. Regarding `CN1C(=O)c2ccc(NC(=O)c3c(F)c(F)c(F)c(F)c3F)cc2C1=O`, the max dye-equivalent concentration was 98 nM (active). Regarding `CO[C@@H]1/C=C\O[C@]2(C)Oc3c(C)c(O)c4c(O)c(c(CN(C)C)c(O)c4c3C2=O)NC(=O)/C(C)=C\C=C[C@@H](C)[C@@H](O)[C@H](C)[C@@H](O)[C@H](C)[C@H](OC(C)=O)[C@@H]1C`, the max dye-equivalent concentration result was “inactive”.

Take `Cc1ccsc1CNn1cnnc1SCc1ccccc1F`: the max dye-equivalent concentration result is “inactive”. With `O=C(O)[C@@H]1[C@@H](C(=O)O)[C@]23C[C@@]2(C(=O)O)[C@]2(C(=O)O)CCC3=C3CCCC312`, the max dye-equivalent concentration result is “inactive”.

As to `Cn1c(SCc2c(F)cccc2Cl)nnc1-c1cnccn1`, the max dye-equivalent concentration was 17 nM (active). Regarding `CCc1ccccc1NC1c2ccccc2C(=O)N1c1cccnc1` (centres undefined), the max dye-equivalent concentration entry is “inactive”. Turning to `COCCNc1cc(-c2c(C)noc2C)ncn1`, the max dye-equivalent concentration is 11 nM (active). In the case of `COc1cc2c(cc1OC)C(c1ccncc1)CC(=O)N2` (centres undefined), the max dye-equivalent concentration entry is “inactive”. For `O=C(Nc1ccccc1-c1nnn(CC(=O)N2CCN(c3ccccc3)CC2)n1)c1cccs1`, the max dye-equivalent concentration result was “inactive”.

In the case of `Cc1nc2cnc(N3CCNCC3)nc2n(CCc2ccccc2)c1=O`, the max dye-equivalent concentration is 49 nM (active).

For `COc1ccc(-n2c(C)cc(C(=O)CSc3nnc(-c4cccs4)o3)c2C)cc1`, the max dye-equivalent concentration result is “inactive”. `CC(C(=O)Nc1ccccc1-c1ccccc1)N1CCOCC1` (centres undefined): the max dye-equivalent concentration entry was “inactive”. The same measure for `COc1ccc(-c2nn(-c3ccccc3)cc2C(=O)Nc2nc(CC(C)=O)ns2)cc1`: “inactive”; for `COc1ccc2c(c1)CCc1c(C(=O)N3CCCC3)noc1-2`: “inactive”; for `Cc1cc(C)c(C#N)c(SCc2ccccc2C(=O)O)n1`: 13 nM (active).

Take `Cc1ccccc1NC(=O)NCc1ccco1`: the max dye-equivalent concentration entry is “inactive”. In the case of `COc1ccc(C(=O)CSc2nnc(COc3ccccc3)n2Cc2ccco2)cc1`, the max dye-equivalent concentration entry is “inactive”.

Regarding `O=C(COc1cccc(-n2cnnn2)c1)NCCC1=CCCCC1`, the max dye-equivalent concentration result was “inactive”. Take `Cc1ccc(C(C)C)c(OCc2nnc(SCC(=O)Nc3nccs3)n2C)c1`: the max dye-equivalent concentration entry was “inactive”. For `O=C(O)C1CC(=O)N(Cc2cccnc2)C1` (centres undefined), the max dye-equivalent concentration result is “inactive”. In the case of `Cn1c2ccccc2c2c(C(=O)N3CCN(c4ccc(F)cc4)CC3)cn(C3CCCC3)c(=O)c21` it was 16 nM (active); in that of `COC(=O)c1ccccc1NC(=O)C1CCN(S(=O)(=O)c2cc(OC)ccc2OC)CC1`, “inactive”; in that of `CC1=C(C(=O)OC2CCCCC2)C(c2cccnc2)n2ncnc2N1` (centres undefined), “inactive”. As to `COc1cc(C(=O)N(Cc2ccc(N(C)C)cc2)C2CCS(=O)(=O)C2)cc(OC)c1OC` (centres undefined), the max dye-equivalent concentration result is “inactive”. Regarding `CCOC(=O)c1sc(=S)n2c1[nH]c(=O)c1ccc(C(=O)OC)cc12`, the max dye-equivalent concentration entry was “inactive”. For `c1ccc2sc(SCCSc3nc4ccccc4s3)nc2c1`, the max dye-equivalent concentration entry is “inactive”. For the compound `CCOC(=O)N1CCC(NC(=O)C(C)n2c3ccccc3c3cnn(C)c(=O)c32)CC1` (centres undefined), the max dye-equivalent concentration entry was “inactive”. On to `CC(=O)N1CCN(C(=O)Nc2cccc(C(F)(F)F)c2)CC1`, for which the max dye-equivalent concentration result was “inactive”. `Cn1c(=O)cc(OCCCC(=O)N2CCN(c3ccccn3)CC2)c2ccccc21`: the max dye-equivalent concentration result is “inactive”. Take `O=C(c1ccco1)N1CCN(C(=O)c2ccc(COc3ccc(F)cc3)o2)CC1`: the max dye-equivalent concentration entry was “inactive”. Take `O=C(c1ccco1)N1CCN(CC(=O)N(C2CCCCC2)C2CCS(=O)(=O)C2)CC1` (centres undefined): the max dye-equivalent concentration result was “inactive”.

Take `COCCn1c(=O)[nH]c2cc(C(=O)NCc3cccnc3)ccc2c1=O`: the max dye-equivalent concentration was 41 nM (active).
